# Source: PubChem BioAssay (NMMLSC)
# GSH bead fluor: GSH bead compound fluorescence profile. fluorescence (KMESF) at 10 µM. 0.25% of 190,000 active. AID 1776. GSH beads flow cytometry, compound fluorescence 488/530 nm; active compounds read high; in the data active = fluorescence above about 89;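 also: glutathione beads carrying GST-tagged Bcl family fusion proteins plus one bare bead set; values are compound well signal with DMSO vehicle wells as background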
# Avidin bead fluor: compound fluoresces at 488/530 nm on avidin beads; compound fluorescence 488/530 nm, flow cytometry; active compounds read high; fluorescence (KMESF) at 10 µM; 0.38% of 220,000 active; AID 1775; in the data active = fluorescence above about 47
# RGS7-Gao: modulates binding of RGS7 to human Galphao; P09471; Multiplexed bead flow cytometry; actives lie on both sides; binding response (% of control), % at 10 µM; 0.35% of 220,000 active; in the data active = binding response below about 49% or above about 150%; inconclusive = no clear call, values can overlap the other calls; inactive = in between;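 also: fluorescent Galphao held in activated GDP-AlF4 state binding bead-coupled RGS7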
# Target sequence (P09471 whole entry, looked up): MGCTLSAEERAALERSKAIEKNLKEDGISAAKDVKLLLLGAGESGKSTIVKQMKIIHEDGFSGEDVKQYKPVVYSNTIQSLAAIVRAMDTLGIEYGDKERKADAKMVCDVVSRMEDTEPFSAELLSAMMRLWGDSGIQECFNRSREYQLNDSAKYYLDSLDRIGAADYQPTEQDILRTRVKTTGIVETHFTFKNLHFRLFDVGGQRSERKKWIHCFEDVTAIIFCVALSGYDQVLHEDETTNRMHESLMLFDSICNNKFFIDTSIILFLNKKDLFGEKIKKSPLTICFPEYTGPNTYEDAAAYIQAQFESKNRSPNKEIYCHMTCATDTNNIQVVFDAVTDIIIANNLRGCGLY
# RGS8-Gao: regulators of human RGS8-Galphao interaction | AID 1423 | 0.34% of 220,000 active | response (percent of control binding), % at 10 µM | P09471 | multiplexed bead flow cytometry, RGS8-Galphao binding; actives lie on both sides; in the data active = response below about 60% or above about 140%; inactive = in between;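 also: Galphao activated as the GDP aluminium fluoride complex binding bead-coupled RGS8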
# RGS4-Gao reg: modulates binding of RGS4 to human Galphao; P09471; binding response (% of control), % at 10 µM; 0.33% of 220,000 active; Multiplexed bead flow cytometry; actives lie on both sides; in the data active = binding response below about 49% or above about 150%; inactive = in between;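 also: fluorescent Galphao activated with aluminum fluoride binding bead-coupled RGS4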
# RGS16-Gao HTS: RGS16-Galphao interaction regulator (human). 0.38% of 220,000 active. binding response (% of control), % at 10 µM. AID 1441. bead-based flow cytometry RGS16-Galphao binding, fluorescence; actives lie on both sides. O15492+P09471;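 also: Galphao activated by GDP with aluminum fluoride before binding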
# RGS-Gao: regulators of human RGS4-Galphao interaction; multiplexed bead flow cytometry, RGS–Galpha-o binding; RGS4–Galpha-o binding response, % at 10 µM; AID 1504; shares compounds with RGS16-Gao HTS; 99% of 1,600 active;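 also: fluorescently labeled Galpha-o bound to GDP with aluminium fluoride binding biotinylated RGS beads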
# Biotin-avidin: interferes with biotinylated probe binding to avidin beads; shares compounds with RGS16-Gao HTS; streptavidin beads, fluorescein-biotin binding, flow cytometry; inhibition, % at 10 µM; 1,700 tested, under 10 active;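 active = inhibition above 50%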;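 also: median green fluorescence of gated singlet beads compared with DMSO control wells; 0% = DMSO wells and 100% = complete loss of bead fluorescence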
# RGS8-Gao confirm: confirmation of regulators of human RGS8-Galphao interaction; 3% of 1,700 active; binding response (% of control), % at 10 µM; shares compounds with RGS16-Gao HTS; bead-based flow cytometry RGS8-Galphao binding, fluorescence; actives lie on both sides; in the data active = binding response below about 72% or above about 130%; inactive = in between;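 also: Galphao activated as GDP AlF4 complex before binding bead RGS8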
# RGS7-Gao confirm: confirmation of regulators of human RGS7-Galphao interaction. AID 1837. 7.8% of 1,700 active. bead-based flow cytometry RGS7-Galphao binding; actives lie on both sides. shares compounds with RGS16-Gao HTS. response (percent of control binding), % at 10 µM; in the data active = response below about 75% or above about 130%; inactive = in between;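 also: fluorescent Galphao activated with GDP and aluminum fluoride binding bead-coupled RGS7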
# RGS16-Gao single: confirmation of regulators of human RGS16-Galphao interaction | shares compounds with RGS16-Gao HTS | bead-based flow cytometry, RGS16-Galphao binding; actives lie on both sides | response (% of control binding), % at 10 µM | 4% of 1,700 active | AID 1838; in the data active = response below about 74% or above about 130%; inactive = in between;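 also: Galphao activated as the GDP aluminium fluoride complex binding bead-coupled RGS16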
# RGS4-Gao confirm: RGS4-Galphao interaction regulation, single point confirmation; shares compounds with RGS16-Gao HTS; RGS4-Galphao binding, multiplexed bead flow cytometry; actives lie on both sides; binding response (% of control), % at 10 µM; 4% of 1,700 active; AID 1840; in the data active = binding response below about 74% or above about 130%; inactive = in between
# RGS19-Gao single: confirmation of regulators of human RGS19-Galphao interaction; shares compounds with RGS16-Gao HTS; bead-based flow cytometry RGS19-Galphao binding; actives lie on both sides; response (percent of control binding), % at 10 µM; 5% of 1,700 active; in the data active = response below about 50% or above about 160%; inactive = in between;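 also: 100% = no compound control and 0% = blank background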
# Target sequence (P09471 whole entry, looked up): as above
# Target sequence (P49795 whole entry, looked up): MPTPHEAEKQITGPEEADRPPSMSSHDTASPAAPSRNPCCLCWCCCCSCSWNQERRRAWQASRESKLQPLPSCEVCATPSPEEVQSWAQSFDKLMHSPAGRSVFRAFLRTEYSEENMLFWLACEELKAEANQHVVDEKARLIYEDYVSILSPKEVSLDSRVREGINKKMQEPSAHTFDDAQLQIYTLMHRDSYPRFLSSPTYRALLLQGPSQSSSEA
# * hit, by the source's call; ? = inconclusive; . = not tested or not shown; [ ] = another dose, or the depositor's remark. The list is not random: actives were taken first. Their share in the collection is about 1.2%. Unless noted, no rule for the calls is given here.
SMILES,GSH bead fluor,Avidin bead fluor,RGS7-Gao,RGS8-Gao,RGS4-Gao reg,RGS16-Gao HTS,RGS-Gao,Biotin-avidin,RGS8-Gao confirm,RGS7-Gao confirm,RGS16-Gao single,RGS4-Gao confirm,RGS19-Gao single
CCOC(=O)C1(CC2CCCCO2)CCN(C(=O)Nc2ccccc2CC)CC1 (centres undefined),11,3,104.7,102.4,105.6,105.3,.,.,.,.,.,.,.
C=C1SC(=Nc2ccccc2Cl)N(C(=O)c2sc3ccccc3c2Cl)C1(C)C,.,-2,?,9.4*,-16.1*,-13.2*,.,0.0,100.5,98.3,100.3,98.9,103.3
Cc1ccc(C(=O)N[C@@H](C)CN2C3=NC[C@H](C)N3C[C@H]2Cc2ccc(O)cc2)cc1Br,.,8,?,98.3,97.0,91.7,.,.,.,.,.,.,.
N#Cc1c(NC(=O)c2cccc(S(=O)(=O)Nc3ccc(C(=O)O)cc3)c2)sc2c1CCCC2,.,4,?,96.1,94.2,98.0,.,.,.,.,.,.,.
CN(c1ccccc1)S(=O)(=O)c1cccc(C(=O)Nc2ccc3c(c2)CCC3)c1,12,8,90.9,86.6,101.8,18.5*,101.8*,-0.8,101.1,102.8,102.7,101.5,93.8
CC1CCc2c(sc(NC(=O)COC(=O)c3ccccc3NCc3ccco3)c2C#N)C1 (centres undefined),16,-4,-2.0*,4.6*,-5.5*,-59.4,.,-1.9,102.7,108.8,105.2,105.1,106.6
O=C(O)CC1(CC(=O)NCc2cc(F)cc3c2OCOC3)CCCCC1,.,8,?,128.9,156.7*[activator],150.5,.,-2.1,98.0,101.2,94.0,93.7,90.1
CC(=C\C(=O)O)/C(=C\c1cccc2ccccc12)C(=O)O,.,8,?,99.5,99.8,101.6,.,.,.,.,.,.,.
O=S(=O)(N/N=C/c1ccccc1F)c1ccccc1,14,0,?,14.0*,22.3*,11.2*,.,0.5,99.0,98.3,95.2,97.8,93.5
O=C(Cn1cc2c(n1)CCCCC2)Nc1ccccc1Br,.,1,?,28.1*,24.7*,14.0*,.,1.5,98.3,98.5,96.1,97.9,90.3
CCOC(=O)N1CCC(NC(=O)CSc2cc(=O)n(C)c3ccccc23)CC1,28,11,111.0,140.4*[activator],110.3,241.3,110.3*,-8.6,108.7,112.9,108.5,111.6,113.6
NC[C@@]12CCCC1C1CCC2C1 (some centres undefined),45,.,.,.,.,.,.,-0.2,101.7,101.0,107.1,103.0,106.4
CCCCN(CCCC)c1cn[nH]c(=O)c1Cl,12,1,16.2*,13.2*,22.1*,9.8*,.,0.4,103.6,108.6,108.7,103.1,106.6
O=C1C2CCCN2C(c2ccc(Br)cc2)N1c1ccc(F)cc1 (centres undefined),26,7,96.2,105.5,101.3,105.6,.,.,.,.,.,.,.
Cc1c(-c2n[nH]c(=S)n2-c2ccc(C(F)(F)F)cc2)nnn1-c1ccccc1,9,3,101.4,97.0,101.2,103.0,.,.,.,.,.,.,.
COc1cccc(N2CCN(CC(=O)c3c(C)[nH]c4ccccc34)CC2)c1,34,-1,17.4*,14.6*,22.1*,14.7*,.,-1.3,100.9,99.9,102.6,99.2,108.0
O=C(NCc1ccccc1)C1CCC1,12,6,95.6,86.1,95.9,13.9*,95.9*,0.4,97.9,94.6,97.0,98.4,97.4
OCCN(Cc1ccccc1)Cc1cccc(C(F)(F)F)c1,46,.,.,.,.,.,.,1.0,97.7,90.0,95.8,94.2,70.5
COc1ccc(OC)c(CCNC(=O)Cn2sc3nc(C)cc(C)c3c2=O)c1,15,3,92.2,74.2,91.7,17.1*,91.7*,3.3,51.8*,70.9*,6.5*,69.3*,8.8*
Cc1cccc(OCc2nnc(SCc3cc(=O)[nH]c4ccccc34)n2-c2ccccc2)c1,11,6,103.0,96.9,100.9,69.0,.,.,.,.,.,.,.
OC(COc1ccc(-c2ccccc2)cc1)CN1CCOCC1 (centres undefined),28,13,104.3,100.7,104.1,102.3,.,.,.,.,.,.,.
S=C(NCc1ccco1)Nc1ccc(Oc2ccc(Cl)cc2)cc1,.,-2,?,14.0*,-36.6*,-19.8*,.,-2.0,100.5,96.3,98.4,97.0,97.6
Cc1ccc(SCc2nc3ncccn3c2Br)cc1,.,75*,.,.,.,.,.,0.1,95.7,91.0,92.1,94.2,88.2
CCCCN1C(=O)N(C)C2NC(=O)NC21 (centres undefined),14,10,98.1,98.4,99.8,101.8,.,.,.,.,.,.,.
CCCN1C(=O)COc2ccc(-c3n[nH]c(=O)c4ccccc34)cc21,17,6,83.0,90.3,87.9,83.3,.,.,.,.,.,.,.
Cc1cc(Cl)ccc1C(=O)C1CCCN(C(=O)c2ccc3ncccc3c2)C1 (centres undefined),14,10,100.6,101.5,102.0,107.1,.,.,.,.,.,.,.
CCCCOc1ccc(C(=O)N/C(=C/C=C/c2ccccc2)C(=O)NCCO)cc1,9,4,99.5,101.4,100.7,103.8,.,.,.,.,.,.,.
CCn1c(O)c(/C=N/N=C/c2ccccc2)c2ccc(C3=NNC(=O)CC3)cc21,37,.,.,.,.,.,.,2.2,99.9,110.5,102.6,104.5,100.0
Cc1ccc(Cl)c(OC(=O)c2nn(C(C)C)c(=O)c3ccccc23)c1,14,12,100.7,118.5,101.4,247.8*[activator],101.4*,2.0,102.8,102.8,103.3,104.7,91.6
O=C(O)c1ccccc1Sc1ccccc1S(=O)(=O)NC1CCCCC1,.,-2,?,7.1*,-10.8*,-4.7*,.,1.4,94.4,90.3,95.3,94.9,106.1
